The results in this text go back to PubChem BioAssay (Tox21).

Experiment [1] is described as follows: qHTS assay to identify small molecule agonists of the estrogen receptor alpha (ER-alpha) signaling pathway in the presence of an antagonist - cell viability counter screen (AID 1259386). Also: series mostly up to about 92 µM; % is scaled to controls: 0 for no effect and ±100 for the full control effect; nearly all actives have a fitted effect of over 30% in size. An outline of the steps:
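Compounds tested at 15 concentrations for 22 h at 37C alongside 10.0nM (final) ICI-182,780 antagonist, in VM7Luc4E2 cells grown in phenol red-free, charcoal-stripped medium. Viability read by CellTiter-Fluor fluorescence after 1 h reagent incubation.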

In experiment [2] the target is Progesterone receptor (Homo sapiens) (UniProt P06401). The experiment in a line: qHTS assay to identify small molecule agonists of the progesterone receptor (PR) signaling pathway (AID 1346784; calls by dose curve; also: % is scaled to controls: 0 for no effect and ±100 for the full control effect; nearly all actives have a fitted effect of over 30% in size). Summed up: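 PR-UAS-bla HEK 293T cells (beta-lactamase reporter under UAS) in 2% charcoal-stripped FBS, dosed with 23 nL compound after 6 hr, incubated 16hr at 37C. LiveBLAzer B/G FRET substrate added, fluorescence read after 2 hours.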

Experiment [3] in a line: qHTS assay to identify small molecule antagonists of the progesterone receptor (PR) signaling pathway - cell viability counter screen (AID 1346798). Also: series mostly up to about 92 µM; % is scaled to controls: 0 for no effect and ±100 for the full control effect; nearly all actives have a fitted effect of over 50% in size. An outline of the steps: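 PR-UAS-bla HEK293T cells, 3,000/well in 2% charcoal-stripped FBS medium, dosed with compounds plus R5020 agonist and incubated 16 h at 37C. Viability then measured in the same wells by CellTiter-Glo luminescence after 30 min at RT.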
On the technique in general: In qHTS, concentration-response curves come from the screen itself.

The nature of experiment [4]: qHTS assay to identify small molecule agonists of the progesterone receptor (PR) signaling pathway - cell viability counter screen (AID 1346799; calls by dose curve; also: % is scaled to controls: 0 for no effect and ±100 for the full control effect; nearly all actives have a fitted effect of over 45% in size). An outline of the steps:
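Counter screen in the PR-UAS-bla HEK293T wells (2% charcoal-stripped FBS, 16 h compound exposure at 37 C) after the bla read. CellTiter-Glo added, 30 min at room temperature, luminescence read as cell viability.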

Experiment [5] can be described thus: qHTS assay to identify small molecule antagonists of the TGF-beta/Smad signaling pathway - cell viability counter screen (AID 1346824). Also: % is scaled to controls: 0 for no effect and ±100 for the full control effect; nearly all actives have a fitted effect of over 50% in size. Summed up:
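Cytotoxicity counter-screen run in the same wells as the beta-lactamase Smad reporter read: CellTiter-Glo luminescence after 30 min at room temperature. HEK 293T SBE-bla cells had 5 hr compound exposure at 37 C with TGF-beta1 (0.25 ng/mL stock).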

Experiment [6] in a line: Human pregnane X receptor (PXR) small molecule agonists, qHTS cell viability counter screen (AID 1346977). Also: % is scaled to controls: 0 for no effect and ±100 for the full control effect; nearly all actives have a fitted effect of over 50% in size. Summed up:
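PXR-Luc HepG2 cells (2,000/well, 5% charcoal-stripped FBS) preincubated 5 hr, then exposed to compounds 24 hr at 37 C. Viability read in the same wells by CellTiter-Fluor fluorescence, reagent added at 23 hr, 1 hr incubation.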

Experiment [7] can be described thus: Caspase-3/7 induction in HepG2 cells by small molecules, qHTS assay (AID 1346978). Also: % is scaled to controls: 0 for no effect and ±100 for the full control effect; nearly all actives have a fitted effect of over 15% in size. Summed up: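 Caspase-3/7 induction was measured by Caspase-Glo 3/7 luminescence (30 min, room temperature) after a 17 hr compound exposure of wild-type HepG2 cells seeded at 2,000 per well and pre-incubated 5 hr.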
Experiment [8] is described as follows: Caspase-3/7 induction in CHO-K1 cells by small molecules, qHTS cell viability counter screen (AID 1346979). Also: nearly all actives have a fitted effect of over 35% in size. Also: potency is read from the fitted curve at half-maximal effect. An outline of the steps: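 Wild-type CHO-K1 cells (1,500/well) treated with compound after 5 h plating; after 16 h at 37C, viability read as CellTiter-Fluor fluorescence following 1 h reagent incubation, in the same wells as the caspase read.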
Experiment [9] is described as follows: Caspase-3/7 induction in CHO-K1 cells by small molecules, qHTS assay (AID 1346980). Also: % is scaled to controls: 0 for no effect and ±100 for the full control effect; nearly all actives have a fitted effect of over 15% in size. An outline of the steps: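 Luminescent Caspase-Glo 3/7 read (30min, room temperature) quantified apoptosis induction. Cells were wild-type CHO-K1, treated with compound for 17hr at 37 C and 5% CO2.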
Experiment [10] deals with Nuclear receptor subfamily 1 group I member 2 (Homo sapiens) (UniProt O75469). Description: Human pregnane X receptor (PXR) small molecule agonists, qHTS assay (AID 1346982). Also: nearly all actives have a fitted effect of over 35% in size. Also: potency is read from the fitted curve at half-maximal effect. As to activation: % is scaled to controls: 0 for no effect and ±100 for the full control effect. An outline of the steps:
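Agonist mode: luminescence from ONE-Glo after 24 h compound exposure at 37C in HepG2 cells carrying hPXR-responsive CYP3A4 luciferase, plated in charcoal-stripped serum medium 5 h beforehand.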

Experiment [11] can be described thus: qHTS assay to identify small molecule agonists of the TGF-beta/Smad signaling pathway - cell viability counter screen (AID 1346829). Also: top concentration of the series differs between compounds; % is scaled to controls: 0 for no effect and ±100 for the full control effect; nearly all actives have a fitted effect of over 45% in size. Summed up:
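Cytotoxicity counter screen: CellTiter-Glo luminescence (30 min, room temperature) measured in the SBE-bla HEK 293T reporter wells after 5 hr compound treatment at 37 C and the 2 hr substrate step.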

The nature of experiment [12]: qHTS assay to identify small molecule agonists of the TGF-beta/Smad signaling pathway (AID 1346859; active = well fitted activation curve with a large enough effect in the signal ratio in the repeat runs, not every such curve was filed as active; the % refers to the signal ratio; also: series mostly up to about 77 µM; % is scaled to controls: 0 for no effect and ±100 for the full control effect). An outline of the steps: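 SBE-bla HEK293T cells plated overnight, then compound exposure for 5 h at 37 C. Beta-lactamase reporter read with LiveBLAzer B/G FRET substrate after 2 h at room temperature, fluorescence at 405 nm excitation, 460/530 nm emission.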
Experiment [13] deals with Thyrotropin-releasing hormone receptor (Homo sapiens) (UniProt P34981). The experiment in a line: qHTS assay to identify small molecule antagonists of the thyrotropin-releasing hormone receptor (TRHR) signaling pathway (AID 1346877; active = well fitted inhibition curve with a large enough effect in the repeat runs, not every such curve was filed as active; also: series mostly up to about 51 µM; % is scaled to controls: 0 for no effect and ±100 for the full control effect). Summed up: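 Antagonist mode: after a 5 min room-temperature compound exposure, cells were stimulated with 1 nM (final) TRH. Dye-loaded TRHR-HEK293 cells were used, and calcium-dependent fluorescence was followed for 3 min, with 15-point titrations run in triplicate.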

For experiment [14] the target is unchanged. The experiment in a line: qHTS assay to identify small molecule agonists of the thyrotropin-releasing hormone receptor (TRHR) signaling pathway (AID 1346891; calls by dose curve; also: series mostly up to about 58 µM; % is scaled to controls: 0 for no effect and ±100 for the full control effect). Summed up: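 HEK293 cells expressing TRHR plated 18 h at 37 C/5% CO2, calcium dye-loaded 2 h at 37 C, then compound added (agonist mode); kinetic calcium fluorescence read 3 min at 1 s intervals; 15 concentrations in triplicate.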

Experiment [15] can be described thus: Caspase-3/7 induction in HepG2 cells by small molecules, qHTS cell viability counter screen (AID 1346981). Also: series mostly up to about 92 µM; % is scaled to controls: 0 for no effect and ±100 for the full control effect; nearly all actives have a fitted effect of over 30% in size. Summed up:
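CellTiter-Fluor fluorescence measured viability in the same wells used for Caspase-Glo 3/7. HepG2 (wild type) at 2,000 cells/well were pre-incubated 5 hr, dosed, and given reagent at 16 hr, with 1 hr further at 37C.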

Experiment [16] concerns the target Cytochrome P450 2D6 (Homo sapiens) (UniProt P10635). Description: Cytochrome P450 Family 2 Subfamily D Member 6 (CYP2D6) small molecule antagonists: luciferase reporter qHTS assay (AID 1671196). Also: nearly all actives have a fitted effect of over 50% in size. Also: potency is read from the fitted curve at half-maximal effect. An outline of the steps: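 CYP2D6 activity was followed as luminescence from its luciferin product after a 1 h NADPH-driven reaction at room temperature. Enzyme-substrate mix and compound were pre-incubated for 10 min, and the signal was read 20 min after adding detection reagent.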

Experiment [17] deals with Nuclear receptor subfamily 1 group I member 2 (Homo sapiens) (UniProt O75469). The experiment in a line: CYP3A4 induction through human pregnane X receptor (PXR) by small molecules, qHTS assay (AID 1346984). Also: potency is read from the fitted curve at half-maximal effect; nearly all actives have a fitted effect of over 40% in size. An outline of the steps: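 Read-out is luminescence after One-Glo addition, following a 3 hr, 37C incubation with Luciferin-IPA CYP3A4 substrate (3uM final). Before that, compounds were on DPX-2 cells (HepG2 co-transfected with PXR element plus CYP3A4-promoter luciferase) for 24 hr at 37C.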

The target is the same in experiment [18]. The experiment in a line: Human pregnane X receptor (PXR) activation by small molecules, qHTS assay (AID 1346985). Also: potency is read from the fitted curve at half-maximal effect; nearly all actives have a fitted effect of over 40% in size. An outline of the steps:
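DPX-2 cells (HepG2 co-transfected with a PXR response element and a CYP3A4-promoter luciferase construct) were seeded at 2,000 per well, rested 5 hr at 37C, then exposed to DMSO-dissolved compounds for 24 hr. Activation was read as luciferase luminescence.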

Experiment [19] deals with Nuclear receptor subfamily 1 group I member 2 (Rattus norvegicus) (UniProt Q9R1A7). The experiment in a line: Rat pregnane X receptor (rPXR) activation by small molecules, qHTS assay (AID 1346983). Also: % is scaled to controls: 0 for no effect and ±100 for the full control effect; nearly all actives have a fitted effect of over 20% in size. To be noted: rPXR luciferase reporter cells, One-Glo luminescence, 24 h; max activation: active compounds read high. Summed up: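 Luminescent readout (One-Glo luciferase, 30 min room temperature) followed 24 hr compound treatment at 37 C of rPXR cells plated 2,000 per well and preincubated 5hr; qHTS format with compounds delivered in DMSO.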

Molecules are shown by their SMILES. Unmarked numbers belong to inactive results. Results filed as inconclusive are left out. Activity calls are given as the source filed them. Unless noted, calls follow the shape of the dose curve; as a rule, active = well fitted curve in the direction sought with a large enough effect in the repeat runs; inconclusive = weak or mixed curves; inactive = no such curve, though single readings can be large; an effect the other way counts as inactive or inconclusive.

Cytochrome P450 2D6 (Homo sapiens), sequence (P10635 whole entry, looked up): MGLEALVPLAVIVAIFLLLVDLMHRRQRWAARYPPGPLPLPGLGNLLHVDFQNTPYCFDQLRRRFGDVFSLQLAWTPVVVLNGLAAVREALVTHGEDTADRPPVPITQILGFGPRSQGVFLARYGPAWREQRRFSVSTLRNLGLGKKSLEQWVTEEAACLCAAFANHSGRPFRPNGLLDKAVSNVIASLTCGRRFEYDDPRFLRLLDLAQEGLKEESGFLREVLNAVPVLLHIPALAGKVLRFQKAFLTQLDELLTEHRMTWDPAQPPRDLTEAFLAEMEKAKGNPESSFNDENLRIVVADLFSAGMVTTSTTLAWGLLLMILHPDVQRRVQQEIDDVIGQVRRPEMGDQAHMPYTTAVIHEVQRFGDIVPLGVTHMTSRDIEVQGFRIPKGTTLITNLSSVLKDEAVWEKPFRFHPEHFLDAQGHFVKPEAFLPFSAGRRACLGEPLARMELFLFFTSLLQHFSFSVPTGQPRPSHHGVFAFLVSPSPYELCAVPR
Nuclear receptor subfamily 1 group I member 2 (Homo sapiens), sequence (O75469 whole entry, looked up): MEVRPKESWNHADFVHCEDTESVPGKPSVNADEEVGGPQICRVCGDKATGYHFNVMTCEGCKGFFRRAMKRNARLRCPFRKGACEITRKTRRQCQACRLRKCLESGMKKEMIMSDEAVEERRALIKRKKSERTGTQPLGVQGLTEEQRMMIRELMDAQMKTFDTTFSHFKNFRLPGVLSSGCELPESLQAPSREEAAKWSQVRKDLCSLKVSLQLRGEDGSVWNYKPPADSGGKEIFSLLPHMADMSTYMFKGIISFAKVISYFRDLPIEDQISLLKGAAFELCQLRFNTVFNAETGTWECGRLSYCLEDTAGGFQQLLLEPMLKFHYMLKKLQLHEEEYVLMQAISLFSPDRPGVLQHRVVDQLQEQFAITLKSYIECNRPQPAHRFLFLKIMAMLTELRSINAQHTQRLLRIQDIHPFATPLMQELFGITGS
Progesterone receptor (Homo sapiens), sequence (P06401 whole entry, looked up): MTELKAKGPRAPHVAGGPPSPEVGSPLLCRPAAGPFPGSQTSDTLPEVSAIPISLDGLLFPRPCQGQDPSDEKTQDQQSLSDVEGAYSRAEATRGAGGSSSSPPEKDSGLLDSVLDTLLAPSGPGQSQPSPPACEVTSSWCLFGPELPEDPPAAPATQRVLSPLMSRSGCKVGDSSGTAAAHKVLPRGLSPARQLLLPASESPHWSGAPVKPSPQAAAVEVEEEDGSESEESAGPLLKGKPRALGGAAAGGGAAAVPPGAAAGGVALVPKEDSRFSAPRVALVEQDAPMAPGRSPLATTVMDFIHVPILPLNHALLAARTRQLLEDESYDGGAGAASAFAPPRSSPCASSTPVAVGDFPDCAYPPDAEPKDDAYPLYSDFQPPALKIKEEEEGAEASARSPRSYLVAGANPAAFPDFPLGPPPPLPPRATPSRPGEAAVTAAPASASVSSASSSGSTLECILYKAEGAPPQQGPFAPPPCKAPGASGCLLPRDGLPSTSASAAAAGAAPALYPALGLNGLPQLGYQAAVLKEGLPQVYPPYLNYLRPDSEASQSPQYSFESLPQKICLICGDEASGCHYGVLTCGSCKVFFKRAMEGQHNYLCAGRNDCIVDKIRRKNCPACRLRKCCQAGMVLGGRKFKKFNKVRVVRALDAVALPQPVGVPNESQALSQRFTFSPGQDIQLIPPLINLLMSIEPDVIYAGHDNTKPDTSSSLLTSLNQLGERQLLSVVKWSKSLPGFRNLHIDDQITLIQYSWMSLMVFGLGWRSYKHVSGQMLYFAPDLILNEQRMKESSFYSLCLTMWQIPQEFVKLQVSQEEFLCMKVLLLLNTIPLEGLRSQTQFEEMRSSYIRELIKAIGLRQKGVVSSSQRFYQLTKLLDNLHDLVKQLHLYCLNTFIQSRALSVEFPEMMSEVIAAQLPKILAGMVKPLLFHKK
Thyrotropin-releasing hormone receptor (Homo sapiens), sequence (P34981 whole entry, looked up): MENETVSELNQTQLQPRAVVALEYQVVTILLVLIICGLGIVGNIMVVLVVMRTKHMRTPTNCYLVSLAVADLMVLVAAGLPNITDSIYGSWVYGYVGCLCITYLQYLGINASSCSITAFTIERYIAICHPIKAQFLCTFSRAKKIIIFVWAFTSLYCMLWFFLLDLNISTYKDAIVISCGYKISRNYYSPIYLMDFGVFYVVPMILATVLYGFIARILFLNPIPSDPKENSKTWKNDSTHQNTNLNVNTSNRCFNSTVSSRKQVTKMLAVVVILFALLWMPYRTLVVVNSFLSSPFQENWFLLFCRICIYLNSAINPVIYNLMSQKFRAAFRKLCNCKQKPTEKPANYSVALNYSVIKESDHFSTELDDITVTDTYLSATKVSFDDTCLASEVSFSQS
Nuclear receptor subfamily 1 group I member 2 (Rattus norvegicus), sequence (Q9R1A7 whole entry, looked up): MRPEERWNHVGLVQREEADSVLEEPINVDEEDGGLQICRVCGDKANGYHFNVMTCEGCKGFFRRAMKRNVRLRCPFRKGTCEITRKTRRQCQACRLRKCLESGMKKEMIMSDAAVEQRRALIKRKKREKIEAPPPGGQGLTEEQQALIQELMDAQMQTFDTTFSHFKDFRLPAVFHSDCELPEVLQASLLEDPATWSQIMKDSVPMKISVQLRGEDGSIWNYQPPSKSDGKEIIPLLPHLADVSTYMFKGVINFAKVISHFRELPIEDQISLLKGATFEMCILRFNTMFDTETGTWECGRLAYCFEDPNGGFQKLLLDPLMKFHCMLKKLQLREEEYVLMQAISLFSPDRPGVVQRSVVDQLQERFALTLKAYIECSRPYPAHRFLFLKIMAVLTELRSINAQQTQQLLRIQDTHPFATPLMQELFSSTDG

For the molecule `O=C(O)c1cccc(N(Cc2cccnc2)c2ccc(OC(F)F)c(OC(F)F)c2)c1`, the Potency result in experiment [1], in [3], in experiment [4], in [5], in [6] and in experiment [9] was “inactive” each time. Besides, the call in experiment [2] and in experiment [7] was inactive. The Potency is 68.6 µM (active) in experiment [8] and 43.3 µM (active) in experiment [10].

For the molecule `CCCCCCCC/C=C\CCCCCCCC(N)=O`, the Potency result in [1], in [4], in [5], in experiment [11], in experiment [14] and in [6] was “inactive” each time. For the same molecule, the Potency entry in [8], in experiment [9] and in experiment [15] was “inactive” in each case. Further, the molecule was classed as inactive in experiment [2], in [12], in [13] and in experiment [7]. For the same molecule, the Potency was 15.3 µM (active) in experiment [10] and 50.2 µM (active) in [16].

`CC(=O)c1c(C)c([N+](=O)[O-])c(C(C)(C)C)c([N+](=O)[O-])c1C`: the Potency entry in [1], in experiment [3], in experiment [5], in [11], in [6] and in experiment [8] was “inactive” each time. For the same molecule, the Potency entry in experiment [9], in [15] and in experiment [16] was “inactive” in each case. The molecule was classed as inactive in [2], in [12] and in experiment [7]. Moreover, the Potency in experiment [10] was 48.6 µM (active).

As for `CCCC(C)C`, the Potency result in experiment [1], in [5], in [11], in experiment [14], in experiment [6] and in experiment [8] was “inactive” in each case. Also, the Potency entry in experiment [9], in experiment [15] and in [16] was “inactive” each time. Also, the call in experiment [2], in [12], in experiment [13] and in [7] was inactive.

On to `COCCO`, for which the Potency result in experiment [1], in experiment [3], in experiment [5], in experiment [11], in [14] and in experiment [6] was “inactive” each time. Also, the Potency result in [8], in experiment [9], in experiment [15], in experiment [10] and in [16] was “inactive” throughout. For the same molecule, the molecule was classed as inactive in experiment [2], in [12], in [13] and in experiment [7].

As to `CN(C(=O)CCCOc1ccc2[nH]c(=O)ccc2c1)C1CCCCC1`, the Potency result in experiment [1], in experiment [5], in experiment [11], in experiment [14], in experiment [6] and in experiment [9] was “inactive” in each case. Besides, the Potency result in [15] and in [16] was “inactive” each time. The result in experiment [2], in experiment [13] and in experiment [7] was inactive. In experiment [10], the Potency was 15 µM (active).

In the case of `CN1CCN(C2=Nc3ccccc3Sc3ccc(Cl)cc32)CC1`, the Potency result in experiment [1], in experiment [3], in experiment [4], in [5], in [14] and in experiment [6] was “inactive” in each case. In addition, the Potency entry in experiment [8], in experiment [9] and in [15] was “inactive” throughout. In addition, the molecule was called inactive in experiment [2], in experiment [13] and in experiment [7]. For the same molecule, the Potency in experiment [17] is 22.4 µM (active); in experiment [18], 25.1 µM (active); in [16], 15.5 µM (active).

As for `CCCCCCCCCO`, the Potency entry in experiment [1], in [3], in [5], in experiment [11], in experiment [14] and in experiment [6] was “inactive” in each case. Also, the Potency entry in [8], in experiment [9], in experiment [15] and in [10] was “inactive” in each case. In addition, the call in experiment [2], in experiment [12], in experiment [13] and in [7] was inactive.

Consider `Cc1ccccn1`, for which the Potency result in [1], in experiment [3], in [5], in experiment [11], in [14] and in experiment [6] was “inactive” throughout. Also, the Potency entry in experiment [8] and in [9] was “inactive” in each case. Besides, the result in experiment [2], in experiment [12], in experiment [13] and in experiment [7] was inactive. The max activation in experiment [19] is -5.22%.
